Test results reported in publication PMC4336329 (PLoS ONE, 2015).
The campaign covered roughly 310,000 compounds. About 14,000 (4.5%) showed an effect of 50% or more. Effects have a minus sign here. What follows is part of a selection rich in strong results, with near analogues and random picks from the rest.

biological target: human ether-à-go-go-related gene (hERG) potassium channel (human, UniProt Q12809); assay: primary screen, population patch clamp on CHO cells stably expressing hERG; higher = less effect of the substance
Sequence (Q12809 whole entry, looked up): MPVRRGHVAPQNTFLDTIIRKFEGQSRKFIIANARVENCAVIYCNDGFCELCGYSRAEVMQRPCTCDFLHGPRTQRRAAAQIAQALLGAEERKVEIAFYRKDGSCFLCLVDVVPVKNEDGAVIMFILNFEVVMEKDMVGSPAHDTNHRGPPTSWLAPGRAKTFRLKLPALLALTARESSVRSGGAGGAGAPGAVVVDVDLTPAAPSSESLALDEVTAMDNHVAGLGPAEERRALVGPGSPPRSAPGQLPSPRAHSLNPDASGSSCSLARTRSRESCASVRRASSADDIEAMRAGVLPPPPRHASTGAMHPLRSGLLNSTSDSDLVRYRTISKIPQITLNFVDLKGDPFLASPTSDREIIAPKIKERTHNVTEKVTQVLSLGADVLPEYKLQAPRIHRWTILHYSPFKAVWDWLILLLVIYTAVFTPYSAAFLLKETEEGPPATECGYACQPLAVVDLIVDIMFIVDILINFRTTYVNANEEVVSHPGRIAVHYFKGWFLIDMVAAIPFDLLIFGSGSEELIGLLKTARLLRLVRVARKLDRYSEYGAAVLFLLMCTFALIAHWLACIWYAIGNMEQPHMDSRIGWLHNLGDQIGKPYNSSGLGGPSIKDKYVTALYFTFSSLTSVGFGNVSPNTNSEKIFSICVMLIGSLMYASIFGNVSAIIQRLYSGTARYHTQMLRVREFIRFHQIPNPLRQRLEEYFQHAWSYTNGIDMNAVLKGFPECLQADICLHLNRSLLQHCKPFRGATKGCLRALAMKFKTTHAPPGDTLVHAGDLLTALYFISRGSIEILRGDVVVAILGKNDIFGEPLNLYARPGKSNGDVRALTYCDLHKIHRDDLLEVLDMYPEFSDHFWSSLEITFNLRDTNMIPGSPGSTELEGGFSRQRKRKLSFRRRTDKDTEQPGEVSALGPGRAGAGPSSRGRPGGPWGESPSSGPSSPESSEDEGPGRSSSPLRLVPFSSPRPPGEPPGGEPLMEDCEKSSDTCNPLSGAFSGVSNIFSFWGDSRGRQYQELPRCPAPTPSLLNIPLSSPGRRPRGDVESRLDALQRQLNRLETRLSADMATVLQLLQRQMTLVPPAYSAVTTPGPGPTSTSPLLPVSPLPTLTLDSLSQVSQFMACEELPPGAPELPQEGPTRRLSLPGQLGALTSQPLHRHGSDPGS
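Further: peak tail current of the secondary pulse compared with the same well before compound.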

| SMILES | hERG current change (%, negative = inhibition) at 10uM |
| --- | --- |
| COCCNC(=O)C(c1ccc(C)o1)N(C(=O)c1snc(C(N)=O)c1N)c1cc(C)cc(C)c1 (stereo not shown) | -28.5% |
| COc1ccc(OC)c(S(=O)(=O)N2CCC(C(=O)NCc3ccc4c(c3)OCO4)CC2)c1 | -3.84% |
| Cc1cccc(Oc2coc3cc(OC(=O)c4cncc(Br)c4)ccc3c2=O)c1 | -5.03% |
| Cc1cc(C)nc(NNS(=O)(=O)c2ccc(F)c(Cl)c2)n1 | 0.38% |
| Cc1nnc(NC(=O)C2=COCCO2)s1 | 7.13% |
| CC(NC(=O)CSc1nnc(CC(=O)Nc2ccc(Cl)c(Cl)c2)n1C)c1ccccc1 (stereo not shown) | 4.55% |
| Cc1ccc(S(=O)(=O)N2CCC(C(=O)OCC(=O)N(C)Cc3ccccc3)CC2)cc1C | -12% |
| CN(Cc1cccs1)c1ncnc2sccc12 | -28.8% |
| CC(C)c1ccc(CNC(=O)C(=O)NCC2CCCO2)cc1 (stereo not shown) | 7.73% |
| C=CCc1ccc(OCC(O)CO)c(OC)c1 (stereo not shown) | 11.6% |
| COc1ccc(S(=O)(=O)N2CCCC(C(=O)N3CCOCC3)C2)cc1Cl (stereo not shown) | -14% |
| O=c1cc(CN2CCN(c3cccc(Cl)c3)CC2)c2cc3c(cc2o1)CCCC3 | 15.8% |
| O=C1CCC(=O)N1c1ccc(NC2CCN(Cc3ccccc3)CC2)c([N+](=O)[O-])c1 | 2.23% |
| COc1ccc(CNC(=S)Nc2ccc3nc(N4CCOCC4)cc(C)c3c2)cc1 | -24% |
| COc1ccccc1NC(=O)N1CCC(c2nc3cc(C)c(C)cc3[nH]2)CC1 | -53.3% |
| CCN1CCC(O)(c2ccccc2)C(C(=O)c2ccccc2)C1 (stereo not shown) | -7.58% |
| O=C(Oc1ccc2ccc(=O)oc2c1)c1ccco1 | -73.1% |
| O=C(CSc1nnc(-c2ccco2)n1Cc1ccccc1)NCc1ccccc1 | -51.8% |
| CCOc1ccc(N2CC(C(=O)N3CCN(C(=O)c4ccco4)CC3)CC2=O)cc1 (stereo not shown) | -63.4% |
| CC(NC(=O)COc1ccccc1)C(=O)NC1=NCCS1 (stereo not shown) | 0.963% |
| CN(C)S(=O)(=O)c1ccc(Cl)c(NC(=O)CN2CCN(Cc3ccc4c(c3)OCO4)CC2)c1 | -64.6% |
| Cn1c(=O)c2c(nc(SCC(=O)Nc3ccccc3N3CCCCC3)n2C)n(C)c1=O | -54% |
| CCN(CC)c1ccc(CN2CC=C(c3ccc(F)cc3)CC2)cc1 | -78.4% |

| SMILES | hERG current change (%, negative = inhibition) at 10uM |
| --- | --- |
| COc1ccccc1N1CCN(Cc2nc(N)nc(Nc3ccc(C)cc3)n2)CC1 | -50.3% |
| Cc1cccc(N(Cc2ccc(Cl)cc2)S(C)(=O)=O)c1 | 21.1% |
| CC(C)CNC(=S)NC(=O)c1csc([N+](=O)[O-])c1 | 9.85% |
| CCOC(=O)CN1C(=O)C(O)(CC(=O)c2ccccn2)c2ccccc21 (stereo not shown) | 14.6% |
| CCN1CCN(S(=O)(=O)c2ccc(Cl)c(C(=O)N(C)Cc3cccs3)c2)CC1 | -14.6% |
| CCOC(=O)CCSCC(=O)Nc1cc(C)on1 | -3.91% |
| COC(=O)c1ccc(Oc2c(C)oc3cc(OCc4cnn(-c5ccccc5)c4)ccc3c2=O)cc1 | 1.08% |
| Br.COc1ccc(Nc2nc(-c3sc(NC(C)=O)nc3C)cs2)cc1 | 3.32% |
| O=C(NC1CCC(O)CC1)c1ccc(-c2ccc([N+](=O)[O-])cc2)o1 (stereo not shown) | -76.2% |
| Cc1cccc2c(C(=O)Nn3cnnc3)cc(-c3ccccc3Cl)nc12 | 25.8% |
| CCC(=O)NCCc1nc2ccccc2[nH]1 | 1.08% |
| COc1ccc(NC(=S)N2CCC(C(=O)c3ccc(OC)cc3)CC2)cc1 | -45.4% |
| CC(=O)Nc1ccc(S(=O)(=O)N2CCC(C(=O)N[C@@H](C)C(=O)NC3CCCC3)CC2)cc1 | 35.3% |
| CCc1noc(C)c1C(=O)N(CCCOC)c1c(N)n(Cc2ccccc2)c(=O)[nH]c1=O | 27.3% |
| COc1ccc(NC(=O)CN2CCN(c3ccccn3)CC2)cc1Cl | -17.4% |
| CCOC(=O)c1cc2sccc2n1CC(=O)N1CCN(C(=O)c2ccco2)CC1 | -48.2% |
| CC(C(=O)N1CCN(Cc2ccccc2)CC1)c1ccc([N+](=O)[O-])cc1 (stereo not shown) | -43.7% |
| COc1cc(C(=O)NCCCN(C)C)ccc1OCC(=O)Nc1cccc(C(F)(F)F)c1 | -59.1% |
| CCN1CCN(S(=O)(=O)c2ccc(Cl)c(C(=O)N(C)C(c3ccccc3)c3ccccc3)c2)CC1 | -50.5% |
| COc1ccc2c(C)cc(SCC(=O)Nc3cccnc3Cl)nc2c1 | 10.3% |
| O=C(Nc1cccc(Cl)c1N1CCCC1)c1ccc(Br)o1 | -5.58% |
| CCOCCCNC(=S)Nc1ccc2nc(N3CCOCC3)cc(C)c2c1 | -7.68% |
| CCN(CC)CCCN1C=C2C(=O)C(C)(OC(=O)CCc3ccccc3)C(=O)C=C2C=C1c1ccc(C#N)cc1 (stereo not shown) | -37.6% |

| SMILES | hERG current change (%, negative = inhibition) at 10uM |
| --- | --- |
| Cc1ccc2cc3c(nc2c1)N(c1ccccc1)CC3 | 2.24% |
| CCC(C)(C)n1nnnc1C(c1ccc(OC)c(OC)c1)N1CCN(c2ccccc2)CC1 (stereo not shown) | -39.5% |
| N=c1c(C(=O)NCc2ccco2)cc2c(=O)n3ccccc3nc2n1CCc1ccccc1 | -76.7% |
| COc1ccc2c(c1)c(CC(=O)Nc1cccc(S(N)(=O)=O)c1)c(C)n2C(=O)c1ccc(Cl)cc1 | 1.02% |
| CC(C)Oc1cccc(C(=O)C2CCCN(C(=O)c3cc(C4CC4)[nH]n3)C2)c1 (stereo not shown) | -19.9% |
| CCOC(=O)C1=CC[C@H]2c3c(c4ccccc4n3C)C(=O)C1N2S(=O)(=O)c1ccc(C)cc1 | -4.05% |
| CC(=O)N1c2ccc(S(=O)(=O)N3CCC(C(=O)NCc4ccc(N(C)C)cc4)CC3)cc2CC1C (stereo not shown) | 18.8% |
| CCCC(C)NC(=O)C1CCN(S(=O)(=O)c2ccccc2)CC1 (stereo not shown) | -12% |
| O=C(Nc1ccc(C(=O)N2CCN(c3ccc(F)cc3)CC2)cc1)C1=CSCCO1 | -38.1% |
| Cc1ccc(S(=O)(=O)/C(C#N)=C/c2c(N3CCN(C)CC3)nc3ccccn3c2=O)cc1 | -59.1% |
| CCOC(=O)c1ccc(NC(=O)Nc2ccc3c(c2)OCCO3)cc1 | 10.6% |
| CN(C)S(=O)(=O)c1ccc(N2CCCC2)c(C(=O)Nc2ccccc2)c1 | -23.5% |
| CN(CC(=O)Nc1ccc(Cl)c(Cl)c1)C(=O)CC1OC(=O)c2ccccc21 (stereo not shown) | -70.3% |
| Cn1nc(-c2ccccc2F)c2cc(C(=O)N3CCN(C(=O)c4ccco4)CC3)sc21 | -57.2% |
| Cc1ccc(S(=O)(=O)N2CCC(C(=O)NCCc3ccccc3)CC2)cc1 | -0.42% |
| Cc1nc(SCC(=O)N2CCOCC2)c2c(=O)n(C)c(=O)n(C)c2n1 | 0.699% |
| CCOCCCN(C)C1CCN(C(=O)c2oc3ccccc3c2NC(=O)c2ccc([N+](=O)[O-])cc2)CC1 | -75.9% |
| CCCCOc1ccc(C(=O)NCC(=O)N2CC=C(c3ccccc3)CC2)cc1 | 16.8% |
| Cc1ccc(C2CC(=O)C(C=NCCN3CCN(C(=O)Cc4ccccc4)CC3)=C(O)C2)cc1 (stereo not shown) | -42.8% |
| Cc1ccc(NC(=O)C2CCN(S(C)(=O)=O)CC2)cc1C | 3.29% |
| COc1ccc(-c2cc(C(F)(F)F)nc(-n3cc(Cl)cn3)n2)cc1 | -18.5% |
| COc1cccc(NC(=O)N(CCN(C)C)C(C)c2cccnc2)c1 (stereo not shown) | -20.7% |
| O=C(NCc1ccccc1)/C(=C\c1ccc([N+](=O)[O-])cc1)NC(=O)c1ccco1 | -60.9% |

| SMILES | hERG current change (%, negative = inhibition) at 10uM |
| --- | --- |
| CN(CCc1ccccc1)C1CCCN(S(=O)(=O)N(C)C)C1 (stereo not shown) | -15.7% |
| O=[N+]([O-])c1ccc2c(c1)ncn2-c1ccccc1 | -21.6% |
| CCCCCn1nc(C)c(/C=N\NC(=O)c2cc(C)oc2C)c1C | -65.5% |
| O=C(c1ccc([N+](=O)[O-])cc1[N+](=O)[O-])n1cnc2ccccc21 | -16.4% |
| CCOc1ccc(/C=N/NC(=O)C2CC2)cc1OC | 18.3% |
| COc1ccc(CCN(C)C(=O)c2oc3ccccc3c2C)cc1OC | -0.562% |
| COc1cc(COCC(O)CN2CCCCC2C)cc(OC)c1OC.Cl (stereo not shown) | 20.6% |
| CCCCN(CC)S(=O)(=O)c1ccc(C(=O)N(CCCN(C)C)c2nc3cc(C)cc(C)c3s2)cc1.Cl | -73% |
| OCCC1CN(Cc2cn[nH]c2C2CCCCC2)CCN1Cc1ccccc1 (stereo not shown) | 0.824% |
| CC(=O)Nc1ccc(S(=O)(=O)N[C@@H](C)C(=O)N2CCN(C/C=C/c3ccccc3)CC2)cc1 | -31.8% |
| S=C(NCC1CCCO1)N1CCN(c2ccccc2)CC1 (stereo not shown) | 23.5% |
| COc1ccccc1C1(O)CCN(CC(=O)Nc2nc(-c3ccccc3)cs2)CC1 | -56.8% |
| Cc1ccc(S(=O)(=O)N2CCOCC2)cc1C(=O)NCc1ccccc1CN1CCCC1 | -53% |
| CC1(C)Cc2cccc(OCC(=O)N3CCN(c4cccc(C(F)(F)F)c4)CC3)c2O1 | 1.57% |
| CC(=O)Nc1ccc(NC(=O)c2ccc(N(Cc3ccccc3C)S(C)(=O)=O)cc2)cc1 | -7.68% |
| CS(=O)(=O)N1CCCC(C(=O)NCc2ccc(F)cc2Cl)C1 (stereo not shown) | 2.22% |
| COc1ccc(C(C)NC(=S)NCc2ccc(F)cc2)cc1OC (stereo not shown) | -5.63% |
| O=[N+]([O-])c1ccc(CN2CCN(c3ncccn3)CC2)cc1 | -32.2% |
| Cc1cccn2c(=O)c3cc(C(=O)NCC(C)C)sc3nc12 | -3.21% |
| O=C(c1c[nH]c2ccccc12)N1CCN(Cc2ccccc2)CC1 | -13.5% |
| Cc1cccc(C(=O)NCCN2CCOCC2)c1[N+](=O)[O-] | 4.8% |
| COC(=O)c1ccccc1NC(=S)N1CCC(N2CCCCC2)CC1 | -12.2% |
